# Laboratory results published in PubChem BioAssay.
# Activity calls are given as the source filed them. Unless noted, how the calls were made is not given here.
# Legend:
# [1] = system: Wnt5a (protein binding on small-molecule microarray); assay: Wnt5a binders on small-molecule microarray, primary screen, biophysical, 635/667 nm fluorescence (AID 1142); conditions: 635 nm fluorescence, higher = more signal;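 further: fluorescence read at 667 nm with signal to noise per printed feature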
# [2] = cell viability in Huh7 cells, primary screen, cytotoxicity control for HCV replication inhibitor project, CellTiter-Glo luminescence, basal, 48 h (AID 1143); conditions: Huh7 HCV replicon, higher = more signal, called active from +8 up or from −8 down;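 further: Huh7 hepatoma cells carrying a hepatitis C replication reporter with no stimulus; test concentration not given here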
# [3] = P. aeruginosa biofilm formation inhibitors, primary screen, PAO1 strain, BacTiter-Glo luminescence, LB-PBS (AID 1144); conditions: 12 h, higher = more signal
# [4] = CREB reporter modulators without forskolin, primary screen, cell-based, PC12, CRE-LacZ reporter, unstimulated (AID 1145); conditions: no forskolin, luminescence, 4.5 h, higher = more signal, called active from +8 up or from −8 down
# [5] = CREB reporter modulators under forskolin, primary screen, cell-based, PC12, CRE-LacZ reporter, forskolin-stimulated (AID 1146); conditions: luminescence, 4.5 h, higher = more signal, called active from +8 up or from −8 down;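 further: PC12 cells with 6xCRE LacZ reporter stimulated by forskolin 10 µM; beta-galactosidase reporter signal reflecting CREB driven transcription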
# [6] = biological target: Streptavidin (Streptomyces avidinii) (UniProt P22629); assay: streptavidin binders on small-molecule microarray, primary screen, artefact control for SMM compound annotation, biophysical, 635/667 nm fluorescence (AID 1147); conditions: streptavidin binding, higher = more signal;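 further: signal reflects streptavidin binding to arrayed compounds as a control protein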
# Chain of Streptavidin (Streptomyces avidinii) (P22629 whole entry, looked up): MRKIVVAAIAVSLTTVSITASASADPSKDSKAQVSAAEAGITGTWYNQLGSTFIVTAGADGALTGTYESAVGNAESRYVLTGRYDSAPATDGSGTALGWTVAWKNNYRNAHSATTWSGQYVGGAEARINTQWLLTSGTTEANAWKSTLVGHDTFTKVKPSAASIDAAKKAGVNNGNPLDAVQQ
# [7] = small-molecule binders of probe aInhba, primary screen, biochemical, small-molecule microarray, 635/667 nm fluorescence (AID 1148); conditions: higher = more signal;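 further: score merges 667nm spot fluorescence with signal-to-noise for antibody binding to printed compounds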
# [8] = biological target: Torsin-1A (Homo sapiens) (UniProt O14656); assay: torsin A binders from cell lysate, primary screen, small-molecule microarray, wild-type, 635/667 nm (AID 1149); conditions: COS7 hTOR1A-WT lysate, 635 nm fluorescence, higher = more signal
# Chain of Torsin-1A (Homo sapiens) (O14656 whole entry, looked up): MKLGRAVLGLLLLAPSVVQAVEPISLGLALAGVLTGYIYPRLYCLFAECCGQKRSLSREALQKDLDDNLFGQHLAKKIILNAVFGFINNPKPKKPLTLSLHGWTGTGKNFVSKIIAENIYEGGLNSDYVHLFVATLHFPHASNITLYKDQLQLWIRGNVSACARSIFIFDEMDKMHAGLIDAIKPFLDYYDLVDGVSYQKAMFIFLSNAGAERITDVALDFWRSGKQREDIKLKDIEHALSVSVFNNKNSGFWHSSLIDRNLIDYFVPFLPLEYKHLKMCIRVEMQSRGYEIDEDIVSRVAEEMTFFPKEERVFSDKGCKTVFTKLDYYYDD
# [9] = biological target: Torsin-1A (Homo sapiens) (UniProt O14656); assay: small-molecule binders of mutant TOR1A in lysate, primary screen, cell lysate, small-molecule microarray, COS7 lysate, 635/667 nm fluorescence (AID 1150); conditions: COS7 hTOR1A mutant lysate, 635 nm fluorescence, higher = more signal;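 further: score pools 667 nm emission and signal to noise measuring lysate protein binding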
# [10] = system: Sonic hedgehog protein (Shh); assay: small-molecule binders of Shh protein, primary screen, biochemical, small-molecule microarray, 635/667 nm fluorescence (AID 1151); conditions: small-molecule microarray binding, 635 nm fluorescence; higher = more signal;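 further: Shh protein binding to compounds spotted on small-molecule microarray slides; score combines spot fluorescence intensity with signal-to-noise across triplicate slides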
# [11] = E. coli DRC41 culture turbidity changes, primary screen, E. coli filamentation inducer project, strain DRC41, OD650, 48 h (AID 1152);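 further: E. coli MC1000 strain DRC41 lacking acrAB efflux pump and sulA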; conditions: E. coli DRC41 (acrAB sulA), higher = more signal, called active from +8 up or from −8 down
# [12] = small-molecule binders of probe aLefty1, primary screen, biochemical, small-molecule microarray, 635/667 nm fluorescence (AID 1153); conditions: higher = more signal;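 further: score merges spot fluorescence with signal-to-noise ratio from the scanned slide images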
# [13] = PSAC antagonists in infected red cells, primary screen, cell-based, P. falciparum Indochina, OD700, 1 h (AID 1154); conditions: P. falciparum Indochina infected RBC osmotic lysis, higher = more signal, called active from +8 up or from −8 down
# [14] = PSAC antagonists in infected red cells, primary screen, cell-based, P. falciparum Indochina, OD700, 2 h (AID 1155);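 further: lysis reports solute entry through the parasite surface anion channel PSAC; channel blockers reduce lysis of infected cells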; conditions: P. falciparum Indochina infected erythrocytes, osmotic lysis OD700; higher = more signal, called active from +8 up or from −8 down
# [15] = osmotic lysis modulators in infected erythrocytes, primary screen, PSAC antagonist project, cell-based, P. falciparum Indochina, OD700, 3 h (AID 1156); conditions: higher = more signal, called active from +8 up or from −8 down
# [16] = PSAC antagonists in infected red cells, primary screen, cell-based, P. falciparum Indochina, OD700, 18 h (AID 1157); conditions: P. falciparum Indochina infected erythrocytes, osmotic lysis OD700, 18 h; higher = more signal, called active from +8 up or from −8 down
# [17] = modulators of S6 phosphorylation in cells, primary screen, cell-based, A549, cytoblot, luminescence, serum-stimulated (AID 1158); conditions: A549 phospho-S6 cytoblot, 5 h, higher = more signal;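 further: serum-stimulated A549 lung adenocarcinoma cells; signal is phosphorylated S6 detected by cytoblot immunostaining with HRP secondary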
# [18] = biological target: NADPH oxidase 2 (Homo sapiens) (UniProt P04839); assay: NOX2-dependent H2O2 signal modulators, primary screen, NOX inhibitor project, cell-based, HEK293-NOX2, PMA-stimulated, Amplex Red fluorescence (AID 1159); conditions: 45 min, higher = more signal, called active from +8 up or from −8 down; further: test concentration not given here
# Chain of NADPH oxidase 2 (Homo sapiens) (P04839 whole entry, looked up): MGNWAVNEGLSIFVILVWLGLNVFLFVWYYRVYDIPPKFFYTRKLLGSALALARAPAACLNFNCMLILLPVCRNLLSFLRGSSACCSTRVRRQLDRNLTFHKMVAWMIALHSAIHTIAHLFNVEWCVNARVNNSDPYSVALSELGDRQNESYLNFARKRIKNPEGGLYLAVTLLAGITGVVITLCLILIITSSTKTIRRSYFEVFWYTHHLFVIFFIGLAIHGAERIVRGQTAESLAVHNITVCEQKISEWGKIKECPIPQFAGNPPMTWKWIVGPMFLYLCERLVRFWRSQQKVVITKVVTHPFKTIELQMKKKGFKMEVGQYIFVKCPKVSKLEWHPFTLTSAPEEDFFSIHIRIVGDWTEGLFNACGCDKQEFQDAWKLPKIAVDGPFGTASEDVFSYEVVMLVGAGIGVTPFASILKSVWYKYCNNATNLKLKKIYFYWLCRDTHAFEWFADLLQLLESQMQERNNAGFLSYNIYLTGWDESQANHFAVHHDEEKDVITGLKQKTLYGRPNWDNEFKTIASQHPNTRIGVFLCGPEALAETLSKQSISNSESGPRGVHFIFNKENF
# [19] = biological target: NADPH oxidase 4 (Homo sapiens) (UniProt Q9NPH5); assay: NOX4-dependent H2O2 signal modulators, primary screen, NOX inhibitor project, cell-based, HEK293-NOX4, tetracycline-induced, Amplex Red fluorescence (AID 1160); conditions: 45 min, higher = more signal, called active from +8 up or from −8 down
# Chain of NADPH oxidase 4 (Homo sapiens) (Q9NPH5 whole entry, looked up): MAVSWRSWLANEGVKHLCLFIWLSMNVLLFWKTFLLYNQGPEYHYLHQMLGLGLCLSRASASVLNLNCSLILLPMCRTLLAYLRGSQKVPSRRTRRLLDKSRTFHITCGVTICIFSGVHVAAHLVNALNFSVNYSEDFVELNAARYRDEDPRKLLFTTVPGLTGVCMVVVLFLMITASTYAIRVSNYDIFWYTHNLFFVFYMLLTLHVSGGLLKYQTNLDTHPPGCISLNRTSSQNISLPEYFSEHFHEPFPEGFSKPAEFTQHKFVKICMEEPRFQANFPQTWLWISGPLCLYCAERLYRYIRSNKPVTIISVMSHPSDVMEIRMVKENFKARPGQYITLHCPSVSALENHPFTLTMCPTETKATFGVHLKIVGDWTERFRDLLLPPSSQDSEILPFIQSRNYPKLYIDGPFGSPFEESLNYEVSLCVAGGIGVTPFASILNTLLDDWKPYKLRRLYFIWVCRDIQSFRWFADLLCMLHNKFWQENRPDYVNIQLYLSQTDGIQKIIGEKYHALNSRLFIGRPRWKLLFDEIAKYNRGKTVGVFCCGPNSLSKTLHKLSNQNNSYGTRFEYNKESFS
# [20] = biological target: NADPH oxidase 5 (Homo sapiens) (UniProt Q96PH1); assay: NOX5-dependent H2O2 signal modulators, primary screen, NOX inhibitor project, cell-based, HEK293-NOX5, Amplex Red fluorescence (AID 1161); conditions: HEK293-NOX5, ionomycin, 45 min, higher = more signal
# Chain of NADPH oxidase 5 (Homo sapiens) (Q96PH1 whole entry, looked up): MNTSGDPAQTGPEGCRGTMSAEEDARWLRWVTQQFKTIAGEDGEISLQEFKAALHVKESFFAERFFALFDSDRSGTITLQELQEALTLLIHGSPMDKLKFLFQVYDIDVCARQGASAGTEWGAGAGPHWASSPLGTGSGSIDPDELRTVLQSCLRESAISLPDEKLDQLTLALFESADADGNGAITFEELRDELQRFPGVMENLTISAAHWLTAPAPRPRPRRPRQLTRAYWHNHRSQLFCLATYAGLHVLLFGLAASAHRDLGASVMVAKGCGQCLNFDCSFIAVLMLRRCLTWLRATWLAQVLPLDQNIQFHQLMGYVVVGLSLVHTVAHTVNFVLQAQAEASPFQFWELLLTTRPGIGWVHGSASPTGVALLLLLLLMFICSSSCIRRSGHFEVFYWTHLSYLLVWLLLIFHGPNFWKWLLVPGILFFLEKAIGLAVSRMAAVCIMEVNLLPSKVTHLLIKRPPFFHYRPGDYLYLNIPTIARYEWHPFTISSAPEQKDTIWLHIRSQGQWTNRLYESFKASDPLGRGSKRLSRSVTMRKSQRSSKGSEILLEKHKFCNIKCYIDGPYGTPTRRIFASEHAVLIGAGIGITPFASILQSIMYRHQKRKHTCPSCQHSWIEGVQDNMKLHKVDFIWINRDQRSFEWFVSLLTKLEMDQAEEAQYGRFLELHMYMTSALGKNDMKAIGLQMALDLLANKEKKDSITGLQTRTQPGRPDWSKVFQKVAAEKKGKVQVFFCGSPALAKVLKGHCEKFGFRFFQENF
SMILES,composite z-score [1],z-score [2],z-score [3],z-score [4],z-score [5],composite z-score [6],composite z-score [7],composite z-score [8],composite z-score [9],composite z-score [10],z-score [11],composite z-score [12],z-score [13],z-score [14],z-score [15],z-score [16],z-score [17],z-score [18],z-score [19],z-score [20]
O=C1C2C=CC(C(O)c3cccc4ccccc34)N(n3cnnc3)C2C(=O)N1Cc1ccccc1 (stereo not given),1.24,0.251 (inactive),0.878 (inactive),0.425 (inactive),0.972 (inactive),0.225,1.28,0.104,-0.0432,0.177,-1.53 (inactive),1.69,-0.0851 (inactive),0.327 (inactive),0.282 (inactive),0.339 (inactive),-0.711,-0.154 (inactive),0.0285 (inactive),-0.879
COC(=O)[C@@]1(Cc2ccccc2)[C@H]2c3cc(C(=O)N(C)C)n(Cc4ccccc4)c3C[C@H]2CN1C(=O)c1ccccc1,0.347,-0.513 (inactive),0.0307 (inactive),0.776 (inactive),1.08 (inactive),1.68,0.209,-0.314,0.766,-0.867,-1.39 (inactive),0.177,1.54 (inactive),0.488 (inactive),0.775 (inactive),0.667 (inactive),-0.608,0.543 (inactive),-0.0416 (inactive),-0.0705
COC(=O)[C@@]1(Cc2ccc(F)cc2)[C@H]2c3cc(C(=O)N4CCCC4)n(CCc4ccc(OC)c(Br)c4)c3C[C@H]2CN1C(=O)c1ccccc1,0.375,-3.82 (inactive),0.839 (inactive),0.0109 (inactive),-1.14 (inactive),2.46,0.431,0.17,0.858,-0.328,-0.71 (inactive),1.2,7.48 (inactive),1.5 (inactive),0.248 (inactive),1.33 (inactive),0.0028,0.0756 (inactive),0.742 (inactive),0.98
[N-]=[N+]=NCc1ccccc1[C@@H]1OC(c2ccc(OCCCO)cc2)=N[C@]1(Cc1ccccc1)C(=O)O,-0.198,-0.354 (inactive),-0.608 (inactive),1.19 (inactive),-0.707 (inactive),0.728,-0.016,0.497,0.786,-0.934,-0.235 (inactive),0.0429,15.6 (active),2.07 (inactive),-0.143 (inactive),0.786 (inactive),-0.117,0.174 (inactive),1.1 (inactive),1.74
C=CCOC(=O)[C@H]1[C@@H]2C(=O)O[C@@H](c3ccccc3)[C@@H](c3ccccc3)N2[C@@H](c2ccc(OCCOC(=O)[C@H]3C[C@H]4C(=O)N[C@@H](CCCC[N+](C)(C)C)C(=O)N4[C@H]3c3ccc(O)cc3)cc2)[C@]12C(=O)Nc1ccccc12,0.0385,-0.236 (inactive),-0.968 (inactive),-1.62 (inactive),-1.06 (inactive),-0.22,-0.258,0.475,0.846,1.18,0.0787 (inactive),0.206,-2.12 (inactive),-1.12 (inactive),0.857 (inactive),-1.95 (inactive),-0.327,2.39 (inactive),0.928 (inactive),0.96
O=C1O[C@H](c2ccccc2)[C@H](c2ccccc2)N2[C@H]1[C@@H](C(=O)NC[C@H](O)c1ccccc1)[C@]1(C(=O)Nc3ccc(C#CC4=CCCCC4)cc31)[C@H]2c1ccc(O)cc1,0.688,-5.36 (inactive),-0.354 (inactive),-0.602 (inactive),-0.912 (inactive),0.758,0.121,0.769,1.08,1.51,1.8 (inactive),-0.0418,1.35 (inactive),0.393 (inactive),-0.693 (inactive),-0.521 (inactive),1.98,2.08 (inactive),0.754 (inactive),-0.0561
CCCC[C@@H]1C[C@H]1[C@@H](NC(=O)c1ccccc1)c1ccccc1,0.209,-0.877 (inactive),0.727 (inactive),0.0041 (inactive),0.79 (inactive),0.0499,0.401,-0.477,-0.0734,-0.412,-1.39 (inactive),1.43,0.713 (inactive),0.803 (inactive),0.13 (inactive),0.888 (inactive),-0.943,-0.289 (inactive),-1.21 (inactive),1.98
CC(C)C(=C=CC[C@H](O)c1ccccc1OCCO)CCO,-0.0207,-0.334 (inactive),0.00427 (inactive),2.14 (inactive),1.49 (inactive),-0.366,-0.101,-0.0451,0.408,0.569,-0.42 (inactive),-0.0576,2.08 (inactive),-0.0743 (inactive),-0.163 (inactive),0.013 (inactive),-0.2,-0.353 (inactive),0.323 (inactive),-0.738
